High-throughput results as filed in PubChem BioAssay.
Rows were chosen to be rich in hits. Some 4.2% of all compounds tested hit in one or more screens of this group.
TRPV1 PAM: enhances activation of the human vanilloid receptor TRPV1. Q8NER1. TRPV1-expressing cells, Fluo-8 calcium influx, capsaicin EC20 potentiation. potentiation, % at 8.33 µM. actives 0.02% (n = 320,000). AID 540277; in the data active = potentiation above about 80%; inconclusive = between about 30% and that limit
Target sequence (Q8NER1 whole entry, looked up): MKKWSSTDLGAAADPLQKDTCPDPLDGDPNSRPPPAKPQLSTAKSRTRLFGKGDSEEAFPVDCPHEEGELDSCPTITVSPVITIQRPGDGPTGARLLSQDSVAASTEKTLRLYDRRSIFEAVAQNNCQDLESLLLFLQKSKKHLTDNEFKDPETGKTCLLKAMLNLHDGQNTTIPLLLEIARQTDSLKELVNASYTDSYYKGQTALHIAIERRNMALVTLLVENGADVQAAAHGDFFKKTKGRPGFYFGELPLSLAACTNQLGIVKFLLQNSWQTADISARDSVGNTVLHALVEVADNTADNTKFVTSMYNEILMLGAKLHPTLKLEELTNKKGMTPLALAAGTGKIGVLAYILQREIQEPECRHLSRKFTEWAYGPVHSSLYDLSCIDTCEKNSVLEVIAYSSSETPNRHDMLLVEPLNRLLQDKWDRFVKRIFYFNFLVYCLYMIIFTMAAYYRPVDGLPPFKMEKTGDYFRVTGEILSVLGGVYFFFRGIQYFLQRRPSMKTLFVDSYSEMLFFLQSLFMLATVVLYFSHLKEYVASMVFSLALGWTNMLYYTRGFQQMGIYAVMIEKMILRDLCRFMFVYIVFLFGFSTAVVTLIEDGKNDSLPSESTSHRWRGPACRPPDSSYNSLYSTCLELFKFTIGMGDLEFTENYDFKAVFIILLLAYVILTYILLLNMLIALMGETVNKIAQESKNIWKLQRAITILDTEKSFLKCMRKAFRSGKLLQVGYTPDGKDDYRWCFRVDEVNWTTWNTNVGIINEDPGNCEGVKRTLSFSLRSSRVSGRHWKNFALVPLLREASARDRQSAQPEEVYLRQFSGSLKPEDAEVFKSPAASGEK
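TRPV1-expressing cells were cultured overnight at 35.5C and loaded with Fluo-8 calcium dye for 40 to 90 min at room temperature. After a 10 s baseline, compound was added and calcium influx was read kinetically for 3 min (ex 480/em 520 nm).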
D1 ag: activates the human D1 dopamine receptor; P21728; HEK293 T-REx D1 cells, calcium flux, agonist mode; activation, % at 2 µM; actives 1% (n = 360,000); AID 504660; in the data active = activation above about 30%
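Agonism was scored from calcium flux recorded over 180 s (1 read/s) after pintool compound addition, following a 10-cycle baseline. Cells were inducible force-coupled HEK293 TREx D1, plated overnight at 30 C and loaded with no-wash calcium dye.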
D1 PAM: potentiators of human D1 dopamine receptor; actives 0.036% (n = 360,000); AID 504651; HEK293 TREx D1 cells, calcium flux, dopamine EC20 potentiation; potentiation, % at 10 µM; in the data active = potentiation above about 30%
TRPV1 agonist: human TRPV1 agonism. TRPV1-expressing cells, Fluo-8 calcium influx, agonist mode. Q8NER1. activation, % at 8.33 µM. actives 0.19% (n = 320,000); in the data active = activation above about 80%; inconclusive = between about 30% and that limit
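TRPV1-expressing cells were cultured overnight at 35.5C and loaded with Fluo-8 calcium dye for 40 to 90 min at room temperature. After a 10 s baseline, compound was added and calcium influx was read kinetically for 3 min (ex 480/em 520 nm).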
D1 antagonist: human D1 dopamine receptor antagonism | P21728 | activity change, negative = inhibition, % at 10 µM | HEK293 TREx D1 cells, calcium flux, dopamine EC80; active compounds read low | actives 3.2% (n = 360,000); in the data active = activity change below about -30%
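Cells carrying a force-coupled, tetracycline-inducible human D1 receptor report calcium flux. Each well gets a 10 s baseline, compound with 180 s monitoring, then an EC80 dopamine stimulus with a second 180 s kinetic read.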
Large screens that a line does not name were inactive.

Cc1cc(NC(=O)C2CCN(C(=O)c3ccco3)CC2)ccc1Br	D1 antagonist -37
C/C(=N\NC(=O)c1nnn(-c2nonc2N)c1-c1cccs1)c1ccc(O)cc1	none
O=C(COC(=O)CCc1nc2ccccc2s1)Nc1cccc(S(=O)(=O)N2CCOCC2)c1	D1 antagonist -44
NS(=O)(=O)c1ccc(NC(=O)COc2ccc(C(=O)c3ccc(F)cc3)cc2)cc1	none
Cc1sc2ncnc(SCC(=O)N3CCCC(C(F)(F)F)C3)c2c1C (stereo not given)	D1 antagonist -38.1
COC(=O)c1sc2cccc(F)c2c1S(=O)(=O)NCc1ccc(Cl)cc1	none (no result: TRPV1 PAM, TRPV1 agonist)
CCCC1CCC(C(=O)Nn2cnc3ccccc3c2=O)CC1 (stereo not given)	none
Cc1cc(=O)n(Cc2ccccc2Cl)c2c1c(C)nn2-c1ccccc1	none (no result: TRPV1 PAM, TRPV1 agonist)
Fc1ccc(Br)cc1C1C=C(c2ccc(Br)s2)Nc2ncnn21 (stereo not given)	TRPV1 agonist inconclusive
CCN(c1ccccc1)S(=O)(=O)c1ccc(C(=O)Nc2cccc(C)n2)cc1	D1 antagonist -35
CC(NC(=O)CSc1nc(-c2ccccc2F)nc2cc(=O)[nH]n12)c1nc2ccccc2n1C (stereo not given)	none (no result: TRPV1 PAM, TRPV1 agonist)
CCC(=O)N1CCN(c2cc(N3CCN(C)CC3)c(F)cc2[N+](=O)[O-])CC1	none
Cc1cccc(Oc2ccc3c(c2)Oc2ccccc2NC3=O)c1	none (no result: TRPV1 PAM, TRPV1 agonist)
CCOc1cc(C2c3c(n[nH]c3C)C(=O)N2c2ccc(C)cc2)ccc1O (stereo not given)	D1 antagonist -78
O=C(Nn1cnc2ccccc2c1=O)C1CCCCC1	D1 antagonist -30
Cc1ccc(-c2noc(CNC(=O)c3ccc(C)c(Cl)c3)n2)cc1	none (no result: TRPV1 PAM, TRPV1 agonist)
COc1ccc(F)cc1C(=O)C1CCCN(C(=O)c2ocnc2C)C1 (stereo not given)	D1 antagonist -32
CC(=O)NC(Cc1cccc(C)c1)C(=O)NC1CCN(S(=O)(=O)c2ccccc2)CC1 (stereo not given)	D1 antagonist -36
O=C(NCCN1CCN(c2cccc(Cl)c2)CC1)Nc1ccccc1C(F)(F)F	D1 antagonist -43 (no result: TRPV1 PAM, TRPV1 agonist)
Cc1ccc(OCc2nc3ccccc3n2CCOc2ccc(Cl)cc2)cc1	D1 ag 41 (no result: TRPV1 PAM, TRPV1 agonist)
COc1ccc(CCNC(=O)Cn2c(=O)n(-c3ccc(OC)c(OC)c3)c(=O)c3ccccc32)cc1OC	none (no result: TRPV1 PAM, TRPV1 agonist)
COC(=O)Cc1ccc(NC(=O)c2ccc(C(C)(C)C)cc2)cc1	TRPV1 agonist 81.4
CC(NC(=O)COC(=O)c1cc(NS(=O)(=O)c2ccc(Cl)c([N+](=O)[O-])c2)ccc1O)C1CC2CCC1C2 (stereo not given)	D1 antagonist -31
Cc1cc(C)cc(NS(=O)(=O)c2ccc3c(c2)CCCN3C(=O)C2CCC2)c1	none (no result: TRPV1 PAM, TRPV1 agonist)
O=c1oc2ccccc2c(Nc2ccc(Cl)cc2)c1[N+](=O)[O-]	D1 ag 33
CCC(=O)N1c2ccccc2CC1C(=O)NCCCN1CCN(c2cccc(Cl)c2)CC1 (stereo not given)	D1 antagonist -53 (no result: TRPV1 PAM, TRPV1 agonist)
Cc1ccc(C(=O)Nc2ccc(Cl)c(-c3nc4ncccc4o3)c2)c(C)c1	none (no result: TRPV1 PAM, TRPV1 agonist)
COc1cc(OC)cc(C(=O)Nc2ccccc2N2CCOCC2)c1	TRPV1 agonist inconclusive
Cc1nn(CC(=O)OCC(=O)c2ccc(OC(F)F)cc2)c(C)c1[N+](=O)[O-]	D1 antagonist -31.5
O=C(O)CC/C(=C\c1ccc(N2CCOCC2)c([N+](=O)[O-])c1)c1nc2ccccc2s1	D1 antagonist -77
Cc1cccc(NC(=O)c2ccccc2O)c1C	D1 antagonist -32
O=C(NCc1ccc2c(c1)OCO2)C(=O)NCC1OCCN1S(=O)(=O)c1ccc(Cl)cc1 (stereo not given)	D1 antagonist -31
Cc1ccc(CSc2nnc(SCC(=O)N/N=C/c3c(C)nn(-c4ccccc4)c3C)s2)cc1	D1 antagonist -38
CC1(C)C(=O)OC(c2ccc([N+](=O)[O-])cc2)C(C)(C)C1=O (stereo not given)	D1 antagonist -32
COc1cc(N=c2ssnc2Cl)cc(OC)c1	none
COc1ccc(/C=C/C(=O)c2ccccc2)cc1COc1ccc(F)cc1	TRPV1 agonist inconclusive, D1 antagonist -33
COc1cccc(N2CCN(C(=O)c3cc(C)oc3C)CC2)c1	D1 antagonist -43
COc1ccc2c(/C=C/c3cc[n+](C)cc3)c[nH]c2c1	none
COc1ccc(NC(=O)c2ccc3oc(=O)c(S(=O)(=O)c4ccc(C)cc4)cc3c2)cc1OC	none (no result: TRPV1 PAM, TRPV1 agonist)
CCOc1ccc(-c2cc3c(=O)n(Cc4nc(-c5ccc(OC)cc5OC)oc4C)ccn3n2)cc1Cl	none (no result: TRPV1 PAM, TRPV1 agonist)
O=C(NCCCn1ccnc1)C(=O)NCC1OCCN1S(=O)(=O)c1ccc(Cl)cc1 (stereo not given)	none
COc1cc(C)c(Cl)cc1S(=O)(=O)NCCc1c(C)[nH]c2ccccc12	none (no result: TRPV1 PAM, TRPV1 agonist)
Cc1cc(NC(=S)Nc2ccc(C)c(Cl)c2)n[nH]1	D1 antagonist -39
Cc1ccc(C2=NC(c3ccc(F)cc3)=Nc3ccc(C)cc3N2)cc1	D1 antagonist -40 (no result: TRPV1 PAM, TRPV1 agonist)
COc1cn(-c2ccccc2)nc1C(=O)Nc1ccccc1	none
O=C1C(Cl)=C(NCCCO)C(=O)c2ccccc21	none
O=C(CSc1nc(=O)[nH]c2c1CCCC2)NCc1ccc(F)cc1	none (no result: TRPV1 PAM, TRPV1 agonist, D1 antagonist)
O=C(OCC(=O)C12CC3CC(CC(C3)C1)C2)c1ccc(O)cc1O	D1 ag 93, D1 PAM 43
Cc1ccc2nc(-c3ccc(NC(=O)COC(=O)c4ccc([N+](=O)[O-])o4)cc3)sc2c1	none
CCOc1ccccc1NC(=O)c1sc2nc(-c3ccc(OC)cc3)ccc2c1N	none (no result: TRPV1 PAM, TRPV1 agonist)
COCCCNC(=O)CSc1nc2c(sc3ccccc32)c(=O)n1CCCC(=O)NCCOC	none (no result: TRPV1 PAM, TRPV1 agonist)
O=C(CCC(=O)N1CCCC1)Nc1ccc(Cl)c(Cl)c1	TRPV1 PAM inconclusive, D1 antagonist -32.8
CCOC(=O)C1CCCN(c2nc3c(S(=O)(=O)c4ccc(Br)cc4)nnn3c3ccsc23)C1 (stereo not given)	none (no result: TRPV1 PAM, TRPV1 agonist)
O=C(NCCc1ccc(Cl)cc1)c1ccc(Cn2c(=O)c3cccn3c3cccnc32)cc1	none (no result: TRPV1 PAM, TRPV1 agonist)
Cc1ccc(Cl)cc1N1CCN(C(=O)c2cnc(N3CCOCC3)c3ccccc23)CC1	none (no result: TRPV1 PAM, TRPV1 agonist)
CC1CCCCN1C(=O)CSc1nc2ccccc2nc1Cc1ccccc1 (stereo not given)	none (no result: TRPV1 PAM, TRPV1 agonist)
Cc1ccc(N(C(=O)c2nsc(Cl)c2Cl)C(C(=O)NC2CCCC2)c2ccc(O)cc2)cc1C (stereo not given)	TRPV1 agonist inconclusive
C/C=C(\C)CN1CCN(c2ccccc2)CC1	none
CCOc1ccc(NC(=O)CSc2oc(-c3ccc(F)cc3)nc2S(=O)(=O)c2ccc(C)cc2)cc1	none (no result: TRPV1 PAM, TRPV1 agonist)
CCN(CC)S(=O)(=O)c1cc(-c2nnc(Nc3ccc(OC)c(C(N)=O)c3)c3ccccc23)ccc1C	none (no result: TRPV1 PAM, TRPV1 agonist)
NC(=O)CC[C@H](NC(=O)c1ccc(F)cc1)C(=O)OCC(=O)Nc1c(F)c(F)c(F)c(F)c1F	none
COc1ccc2c(CC(=O)Nc3cccc(S(=O)(=O)N4CCOCC4)c3)coc2c1	D1 antagonist -87
Cc1ccc(C2C(C(=O)O)c3ccccc3C(=O)N2C)c(C)c1 (stereo not given)	D1 antagonist -40
